Results filed as inconclusive are left out. Activity calls are given as the source filed them.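 How the source made its calls, unless noted: active means growth inhibition above 25% in both replicates, a cutoff set 3 SD above the mean; inconclusive means above 25% in only one replicate; inactive means the rest.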

Assay [1] in a line: HUVEC growth inhibition – cell-based, human, primary screen (AID 575;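 active means viability at or below 30% in both replicate assays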;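 further: 100% = median of untreated cell wells with 0.1% DMSO on each plate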). Conditions: HUVEC proliferation, CellTiter-Glo luminescence, 72 h; at 10 µM; stronger effect = lower value. For orientation: Cellular ATP, detected with luciferase, serves as a proxy for viable cell number.
A short description of assay [2]: H69AR cell proliferation blockers – human, duplicate replicates, primary screen (AID 580;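 active means viability at or under a set limit in both replicates, limit being median viability minus 3 SD, cut at about 48% in these data, passing the limit was not always enough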;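 further: 100% = mean luminescence of untreated wells and 0% = no signal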). The following applies: H69AR lung tumor cells viability, ATP luminescence, 72 h; at 10 µM; stronger effect = lower value.
Assay [3] is described as follows: MRP1 drug-resistance reversers in H69AR cells – cell-based, doxorubicin co-treatment, pilot screen (AID 601;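 active means viability loss from added drug above about 55%, and viability with drug at most 40%, in both replicates, limit read from the data, passing the limit was not always enough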). Conditions: CellTiter-Glo, 72 h, at 10 µM; for differential viability (reversal): stronger effect = higher value.
Assay [4] can be described thus: yeast transport mutant growth inhibition pilot in 384-well plates, post-Golgi transport modulator project (AID 636; in the data active means inhibition above about 31%). The following applies: absorbance 615 nm, about 18 h, stronger effect = higher value.
The nature of assay [5]: growth suppression of yeast trafficking mutant, preliminary HTS, modulators of trafficking downstream of Golgi apparatus project, 1536-format plate, OD 615 nm (AID 637; in the data active means inhibition above about 30%). Conditions: yeast transport mutant growth, absorbance 615 nm, 18 h; stronger effect = higher value.
Assay [6] is described as follows: S. cerevisiae growth inhibition in permissive medium (OD615), pilot counter-assay for S. cerevisiae lifespan shortening project, permissive growth control (AID 705). Conditions: OD615, 24 h, at 10 µM, stronger effect = higher value.
Assay [7] in a line: S. cerevisiae growth inhibition in restrictive medium, OD615, pilot screen, restrictive growth control, yeast lifespan reduction project (AID 706;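 active means growth inhibition above a set limit, 3 SD over mean compound inhibition, in both replicates, cut at about 43% in these data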;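 further: modified DeaD lifespan yeast strain shifted to restrictive glucose medium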). Conditions: OD615, 48 h, at 10 µM, stronger effect = higher value.
Assay [8] can be described thus: doxorubicin toxicity protection in MRP-1 cells – H69AR cells, CellTiter-Glo, duplicate, MRP-1 activator project, pilot screen (AID 807;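 active means viability increase at or above a cutoff of the median across tested compounds plus 3 SD, cut at about 8.5% in these data, passing the limit was not always enough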;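 further: compound pretreatment 18-22 h then 72 h combined with doxorubicin; 0% = doxorubicin alone and 100% = vehicle without doxorubicin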). The following applies: H69AR viability with doxorubicin, CellTiter-Glo luminescence; at 10 µM; stronger effect = higher value.
Assay [9] in a line: viability of HCT116 without oncogenic beta-catenin – human colon tumor cells, pilot screen (AID 823;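 active means cell viability at or below a set limit in both duplicate runs, the limit being the all-compound median minus 4 SD, cut at about 23% in these data, passing the limit was not always enough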;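 further: 0% = wells killed by 20 µM Hyamine and 100% = untreated DMSO cell wells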). Conditions: HCT116 beta-catenin knockout viability, CellTiter-Glo, 60 h; at 10 µM; stronger effect = lower value.
Assay [10] in a line: RAM pathway blockade in budding yeast – dse1pr::URA3 reporter, 5-FOA selection, pilot screen (AID 869;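 active means inhibition over a set limit, the all-compound mean plus 3 SD, in both replicate runs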;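 further: 0% = DMSO wells with no growth and 100% = 10 µM 1-NA-PP1 with full growth; RAM network block rescues cells from 5-FOA so hits raise OD615 growth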). Conditions: S. cerevisiae dse1pr::URA3 5-FOA growth, OD615, 2 d; at 10 µM; stronger effect = higher value; strain carries analog-sensitive mutant Cbk1 kinase.
Assay [11] in a line: RAM signaling pathway blockade in yeast – S. cerevisiae, Pdr1DBD-CYC8 efflux-inhibited sensitized strain, primary screen (AID 1298;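 active means RAM network inhibition above 8.4% in each of two replicates, 3 SD over the compound average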;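 further: 0% = DMSO untreated cells without growth and 100% = 10 µM 1-NA-PP1 full growth; higher means more yeast growth rescued from 5-FOA killing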). Conditions: S. cerevisiae cbk1-as DSE1-URA3 strain, 5-FOA growth OD615, 2 d; at 50 µM; stronger effect = higher value.
Assay [12] can be described thus: viability of PTEN-null HCT116 cells – cell-based, HCT116 clonal line, CellTiter-Glo, pilot screen (AID 824;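 active means viability at or below 27.92% in each of two runs, the all-compound median minus 4 SD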;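 further: 0% = 20 µM Hyamine control and 100% = vehicle cell control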). The following applies: HCT116 PTEN-deleted viability, 60 h, at 10 µM, stronger effect = lower value.
Setting [13] is: H69AR cells + 2 uM doxorubicin, measured here: viability with 2 uM doxorubicin, stronger effect = lower value.
Where [14] appears, read: H69AR cells, compound alone cytotoxicity.

Consider `O=S(=O)(NCC(O)COCc1ccco1)c1cccs1` (centres undefined), for which the viability (in general, a read-out of living cells in per cent, often relative to untreated cells) in [1] was 114% (inactive); in assay [2] it was 83.7% (inactive); in assay [3] (setting [13]), 84.3%; in assay [3] (setting [14]), 83.7%; in assay [9] it was 92.8% (inactive). Moreover, in assay [3] (H69AR cells + 2 uM doxorubicin), the differential viability (reversal) is -0.665% (inactive). Besides, the inhibition (commonly the change of the read-out against control, counted positive when it falls) in assay [4] is -6.62% (inactive); in assay [5], -5.56% (inactive); in assay [10], 1.09% (inactive). Moreover, the growth inhibition is -10.3% (inactive) in assay [6] and 2.05% (inactive) in assay [7]. Also, the viability increase in [8] is -3.34% (inactive). The RAM network inhibition in [11] is 6.29% (inactive).

Consider `CC(Sc1nc(N2CCOCC2)nc(N2CCOCC2)n1)C(=O)Nc1ccccc1` (centres undefined), for which the growth inhibition in assay [6] is -18.4% (inactive); in assay [7] it was -21.2% (inactive). The viability increase in [8] was -1.56% (inactive). Moreover, the viability in [9] is 95.5% (inactive); in assay [12] it was 93.2% (inactive). Moreover, the RAM network inhibition in [11] was 5.6% (inactive).

With `CCN1CCN(c2cc(C)c3cc(NC(=O)c4cncc(Br)c4)ccc3n2)CC1`, the growth inhibition in [6] was -4.93% (inactive); in [7], -2.12% (inactive). For the same compound, the viability increase in assay [8] is -6.22% (inactive). The RAM network inhibition in assay [11] was -0.98% (inactive).

For the compound `O=C(Cn1c(=O)oc2cc(S(=O)(=O)N3CCCCCC3)ccc21)NC1CCCCC1`, the growth inhibition in [6] is -4.92% (inactive); in [7], -8.79% (inactive). Further, the viability increase in assay [8] is -4.28% (inactive). Moreover, the viability is 101% (inactive) in [9] and 93.8% (inactive) in assay [12]. Further, the RAM network inhibition in assay [11] was 3.25% (inactive).

With `CC(C)c1ccc(-c2nc(N3CCCCC3)[nH]c(=O)c2C#N)cc1`, the viability was 83.3% (inactive) in assay [1]; 88.3% (inactive) in [2]; 87.5% in assay [3] (setting [13]); 88.3% in assay [3] (setting [14]); 102% (inactive) in assay [9]. Also, the differential viability (reversal) in assay [3] (H69AR cells + 2 uM doxorubicin) was 0.79% (inactive). Besides, the inhibition in [4] is 0.92% (inactive); in assay [5], -3.49% (inactive); in [10] it was 2.5% (inactive). For the same compound, the growth inhibition in assay [6] was -17.7% (inactive); in assay [7], 3.37% (inactive). Besides, the viability increase in assay [8] is -2.54% (inactive). In addition, in assay [11], the RAM network inhibition was 8.32% (inactive).

As to `Cc1ccc(-c2cc(C(F)F)nc(NCc3cccnc3)n2)cc1`, the viability was 63.9% (inactive) in assay [1]; 80.3% (inactive) in [2]; 82.8% in assay [3] (setting [13]); 80.3% in assay [3] (setting [14]); 51% (inactive) in assay [9]; 64.2% (inactive) in [12]. In assay [3] (H69AR cells + 2 uM doxorubicin), the differential viability (reversal) was -2.5% (inactive). The inhibition in assay [4] is -2.63% (inactive); in assay [5], 0.48% (inactive); in [10], 1.65% (inactive). In addition, the growth inhibition in [6] is 4.57% (inactive); in [7], -8.25% (inactive). For the same compound, the RAM network inhibition in [11] was 0.76% (inactive).

As for `CCOC(=O)N1CCN(C(=O)c2ccc(N3C(=O)c4ccccc4C3=O)cc2)CC1`, the growth inhibition in assay [6] was -3.96% (inactive); in [7], -15.2% (inactive). For the same compound, the viability increase in assay [8] is -2.58% (inactive). For the same compound, the viability in assay [9] was 99% (inactive); in [12], 93.6% (inactive). Besides, the RAM network inhibition in assay [11] was 4.06% (inactive).

As for `CC1Cn2c(nnc2-c2ccccc2O)S1` (centres undefined), the growth inhibition in [6] is -13.6% (inactive); in assay [7], -21.9% (inactive). Moreover, the viability increase in assay [8] is -1.33% (inactive). Moreover, the viability in assay [9] was 115% (inactive); in assay [12], 98.2% (inactive). Moreover, the RAM network inhibition in [11] is 5.23% (inactive).

As for `COc1ccccc1S(=O)(=O)Cc1ccc(C(=O)NCc2cccnc2)o1`, the growth inhibition in assay [6] was 0.915% (inactive); in assay [7], -0.525% (inactive). Further, the viability increase in assay [8] is -1.11% (inactive). For the same compound, the viability was 97.8% (inactive) in assay [9] and 94.9% (inactive) in assay [12]. The RAM network inhibition in assay [11] was 2.56% (inactive).

Turning to `CCCCCOC(=O)CSc1nc2c(c(=O)[nH]c(=O)n2C)n1Cc1ccc(Cl)cc1`, the growth inhibition in assay [6] was 11.9% (inactive); in assay [7], 23.6% (inactive). Besides, the viability increase in assay [8] is -3.26% (inactive). Further, the viability in assay [9] was 93.2% (inactive); in assay [12], 84.7% (inactive). Moreover, the RAM network inhibition in [11] is 2.16% (inactive).

As for `N#Cc1nc(-c2ccc(F)cc2)oc1NCCN1CCOCC1`, the growth inhibition was -0.47% (inactive) in assay [6] and -8.75% (inactive) in assay [7]. The viability increase in assay [8] was -2.06% (inactive). Also, the results for the viability in assay [9] and in [12] were 96% (inactive) and 92.3% (inactive), respectively. Moreover, the RAM network inhibition in [11] was 7.83% (inactive).

Turning to `COc1ccc(C(=O)n2nc(C)cc2C)cc1Br`, the results for the growth inhibition in [6] and in assay [7] were -8.38% (inactive) and -1.95% (inactive), respectively. The viability increase in [8] is -0.08% (inactive). Further, the viability in assay [9] was 101% (inactive); in assay [12], 99.3% (inactive). The RAM network inhibition in [11] was -0.42% (inactive).

For the compound `CC(C)OCCCNS(=O)(=O)c1ccc2c(c1)oc(=O)n2C`, the figures for the growth inhibition in [6] and in [7] were -13.3% (inactive) and -6.73% (inactive), respectively. In addition, the viability increase in [8] is -1.3% (inactive). Also, the results for the viability in assay [9] and in [12] were 101% (inactive) and 97% (inactive), respectively. Further, the RAM network inhibition in assay [11] is 0.04% (inactive).

Turning to `CC(c1ccco1)N(C(=O)COc1ccc(Cl)cc1Cl)c1ccccn1` (centres undefined), the viability in assay [1] was 71.6% (inactive); in assay [2], 76.4% (inactive); in assay [3] (setting [13]), 73.3%; in assay [3] (setting [14]), 76.4%; in assay [12], 65.6% (inactive). Further, in [3] (H69AR cells + 2 uM doxorubicin), the differential viability (reversal) was 3.06% (inactive). In addition, the inhibition was -6.71% (inactive) in [4], -10.3% (inactive) in assay [5] and 2.06% (inactive) in assay [10]. Moreover, the figures for the growth inhibition in [6] and in assay [7] were -10.9% (inactive) and -10.3% (inactive), respectively. The viability increase in [8] is -4.89% (inactive). In addition, the RAM network inhibition in assay [11] is 7.28% (inactive).

As for `Cc1ccc(-c2nc(CSCC(=O)N3CCN(C(=O)c4ccco4)CC3)c(C)o2)cc1`, the growth inhibition was -4.69% (inactive) in [6] and 14.9% (inactive) in assay [7]. Besides, the viability increase in assay [8] is -1.03% (inactive). The viability in assay [9] is 76.4% (inactive); in assay [12], 76.5% (inactive). In assay [11], the RAM network inhibition is 6.53% (inactive).

In the case of `COCCn1c(=O)[nH]c2cc(C(=O)NCCCN3CCN(c4ccc(F)cc4)CC3)ccc2c1=O`, the viability in assay [1] is 97.8% (inactive); in assay [2], 100% (inactive); in assay [3] (setting [13]), 96.6%; in assay [3] (setting [14]), 100%; in assay [9] it was 86.2% (inactive). Moreover, in assay [3] (H69AR cells + 2 uM doxorubicin), the differential viability (reversal) is 3.64% (inactive). The inhibition in assay [4] was 0% (inactive); in assay [5], -2.38% (inactive); in assay [10] it was 0.63% (inactive). Moreover, the values for the growth inhibition in assay [6] and in assay [7] were -12.8% (inactive) and -0.415% (inactive), respectively. Further, the viability increase in assay [8] is -0.08% (inactive). The RAM network inhibition in assay [11] was 8.31% (inactive).
